Screening data (PubChem)
Most compounds without a hit are left out; they make up all but 6% or so of the library.
D1 agonist – human D1 receptor agonism; P21728; HEK293 T-REx D1 cells, calcium flux, agonist mode; activation, % at 2 µM; actives 1% (n = 360,000); AID 504660; in the data active = activation above about 30%; also: 0% is about no effect
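Agonism was scored from calcium flux recorded over 180 s (1 read/s) after pintool compound addition, following a 10-cycle baseline. Cells were inducible force-coupled HEK293 TREx D1, plated overnight at 30 C and loaded with no-wash calcium dye.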
DRD3 antagonist – antagonists of human D3 dopamine receptor; D3R cells, DiscoveRx beta-arrestin luminescence, antagonist mode; stronger effect = lower value; max response, negative = inhibition, %; actives 2.5% (n = 360,000); AID 652054; in the data active = max response below about -50%; inconclusive = no clear call, values can overlap the other calls; also: % is scaled to controls: 0 for no effect and ±100 for the full control effect
Target sequence (P35462 whole entry, looked up): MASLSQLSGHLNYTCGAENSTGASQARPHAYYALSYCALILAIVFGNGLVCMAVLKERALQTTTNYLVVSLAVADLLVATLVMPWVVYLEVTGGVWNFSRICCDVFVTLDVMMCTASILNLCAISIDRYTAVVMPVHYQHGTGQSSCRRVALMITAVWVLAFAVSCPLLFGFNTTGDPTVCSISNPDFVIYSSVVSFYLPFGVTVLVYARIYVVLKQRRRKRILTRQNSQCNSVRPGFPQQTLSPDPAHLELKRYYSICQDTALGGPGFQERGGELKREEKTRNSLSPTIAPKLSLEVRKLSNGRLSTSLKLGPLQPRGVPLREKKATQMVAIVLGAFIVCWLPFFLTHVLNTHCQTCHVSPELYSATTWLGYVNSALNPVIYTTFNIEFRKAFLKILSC
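Cells expressing the human receptor were seeded at 1500 cells/well, incubated overnight at 37 degrees C in 5% CO2, then exposed to library compounds with dopamine controls for 90 minutes at 37 degrees C before luminescent detection.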
D1 antag – human D1 dopamine receptor antagonism. HEK293 TREx D1 cells, calcium flux, dopamine EC80; stronger effect = lower value. AID 504652. activity change, negative = inhibition, % at 10 µM. actives 3.2% (n = 360,000); in the data active = activity change below about -30%; also: % is scaled to controls: 0 for no effect and ±100 for the full control effect
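Using tetracycline-induced force-coupled D1 Hek293 cells and a calcium dye, signals were followed for 180 s after compound, then for 180 s after EC80 dopamine, to detect inhibitors.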
D3 ag – activates the human D3 dopamine receptor | D3R DiscoveRx beta-arrestin cells, luminescence, 90 min | max activation, % | actives 0.58% (n = 410,000) | AID 652048; in the data active = max activation above about 30%; also: 0% is about no effect
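Agonist-mode cell screen: cells plated at 1500/well and incubated overnight at 37 °C, then exposed to library compounds for 90 min at 37 °C. Detection reagent was added for 30–60 min at room temperature, and luminescence was read.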
D1 potentiator – human D1 dopamine receptor positive modulation | potentiation, % at 10 µM | HEK293 TREx D1 cells, calcium flux, dopamine EC20 potentiation | actives 0.036% (n = 360,000) | AID 504651; in the data active = potentiation above about 30%; also: 0% is about no effect
The depositor's hits bear a star.

Screening Oc1ccc(C=NNC(=S)Nc2cccnc2)nc1 returned DRD3 antagonist 4.0 and D3 ag 2.3.
O=C(CCCN1C(=O)NC2(CCCC2)C1=O)Nc1cccc(S(=O)(=O)N2CCOCC2)c1 was read as D1 agonist 0.6, DRD3 antagonist -17.0, D1 antag 6.4, D3 ag -7.2 and D1 potentiator 0.7.
`CC(=O)N(CCCN(C)C)Cc1ccccn1` gave D1 agonist 2.5, DRD3 antagonist 0.0, D1 antag -8.9, D3 ag 44.2* and D1 potentiator -9.9.
Screening Cc1cccc(-c2nsc(SCC(=O)N3CCCC3)n2)c1 returned D1 agonist 5.0, DRD3 antagonist 12.5, D1 antag -37.2*, D3 ag 4.9 and D1 potentiator -1.4.
`O=C1N(c2ccccc2C(F)(F)F)O[C@@]1(c1ccccc1)C1CCCC1` gave D1 agonist 3.5, DRD3 antagonist 4.7, D3 ag 1.5 and D1 potentiator 1.1.
Screening Cc1cccc(CCN=c2c([N+](=O)[O-])nn(-c3ccccc3)n2O)c1 returned D1 agonist 2.8, DRD3 antagonist -6.0, D1 antag 3.2, D3 ag -6.1 and D1 potentiator -4.1.
For CCN(c1ccccc1)S(=O)(=O)c1ccc(OC)c(NC(=O)Cc2ccccc2OC)c1 the results were D1 agonist 5.0, DRD3 antagonist -1.6, D1 antag 2.0, D3 ag -5.7 and D1 potentiator 0.2.
COCCNC(=O)C1(C)CCCN(C(=O)c2ccc(C(=O)OC)cc2)C1 (stereo not drawn) was read as DRD3 antagonist 7.6 and D3 ag -5.2.
Screening C/C(=N\NC(=O)CSCc1ccc([N+](=O)[O-])cc1)c1ccccc1 returned D1 agonist 4.8, DRD3 antagonist 6.6, D1 antag 2.1, D3 ag 3.9 and D1 potentiator -9.5.
COc1cccc(-c2noc(-c3cc4ccccc4oc3=O)n2)c1OC was read as D1 agonist 4.4, D1 antag -3.3, D3 ag 0.2 and D1 potentiator 1.6.
For Cc1cc(C)c2c(=O)cc(C(=O)Nc3sc4c(c3C(=O)NCc3ccccc3)CCCC4)oc2c1 the results were D1 agonist -1.5, D1 antag -86.2*, D3 ag -3.1 and D1 potentiator 3.4.
`CCCCS(=O)CC(O)CSc1nc(-c2ccc(OC)cc2)cc(-c2ccccc2)c1C#N` (stereo not drawn) gave D1 agonist 9.9, D1 antag 11.4, D3 ag 3.0 and D1 potentiator -1.0.
COc1ccc(C(=O)N2CCCCCC2)cc1OC1CCN(C(C)=O)CC1 was read as D1 agonist 4.5, DRD3 antagonist 1.4, D1 antag -67.0*, D3 ag 9.6 and D1 potentiator -11.4.
For Cc1ccc(S(=O)(=O)N2CCOCC2)cc1NC(=O)CNCc1cccnc1 the results were D1 agonist 3.5, DRD3 antagonist 20.8, D1 antag -20.0, D3 ag 80.4* and D1 potentiator -0.9.
Screening Cc1cccc(-n2c(=O)c3c(c4cc(C)ccc4n3C)n(CC(=O)N3CCCC3)c2=O)c1 returned D1 agonist -1.1, D1 antag 12.3, D3 ag -2.3 and D1 potentiator 0.1.
`COc1ccc(S(=O)(=O)NC2CCCCCC2)cc1C(N)=O` gave D1 agonist 2.0, DRD3 antagonist 1.3, D1 antag -1.0, D3 ag 0.6 and D1 potentiator -2.1.
For O=C1c2cc(O)cc(O)c2C(=O)c2c1cc(O)c([C@@H](CO)CCO)c2O the results were DRD3 antagonist -53.1* and D3 ag -20.9.
`CC(C)n1c(-c2ccc(N(C)C)cc2)nc2ccccc21` gave D1 agonist 3.5, DRD3 antagonist 50.8, D1 antag -42.6*, D3 ag 1.3 and D1 potentiator -11.9.
Screening Cc1ccc(C2C(C(=O)c3cc4ccccc4o3)=C(O)C(=O)N2CCN2CCOCC2)o1 (stereo not drawn) returned D1 agonist 3.1, DRD3 antagonist -55.8*, D1 antag -4.7, D3 ag -9.7 and D1 potentiator -3.6.
Screening O=[N+]([O-])c1ccccc1/C=N/n1c(-c2cccnc2)n[nH]c1=S returned D1 agonist 1.6, DRD3 antagonist -85.5*, D1 antag 5.5, D3 ag -18.4 and D1 potentiator -6.5.
Screening COc1ccc(CCN2CC(C(=O)Nc3cccc(C(C)=O)c3)CC2=O)cc1OC (stereo not drawn) returned D1 agonist 3.6, DRD3 antagonist -60.6*, D1 antag 3.9, D3 ag 16.4 and D1 potentiator -4.0.
For COc1cccc(OC2(C)CCN(Cc3cccn3-c3nccs3)C2)c1 (stereo not drawn) the results were DRD3 antagonist -14.5 and D3 ag -11.1.
For COc1cc(OC)cc(-c2c(-c3cccs3)c3cc(Br)ccc3n2C)c1 the results were D1 agonist -1.2, DRD3 antagonist -29.8, D3 ag 4.9 and D1 potentiator -5.6.
For COc1ccc(/C=C/C(=O)OCC(=O)Nc2cc(S(=O)(=O)N(C)C)ccc2Cl)cc1 the results were D1 agonist 8.2, DRD3 antagonist 4.0, D1 antag -34.2*, D3 ag 9.3 and D1 potentiator -11.1.
Screening COc1ccc(NC(=S)Nc2ccc(N)c([N+](=O)[O-])c2)cc1 returned D1 agonist 0.6, DRD3 antagonist -81.9*, D1 antag -15.0, D3 ag -1.1 and D1 potentiator -6.3.
For CCOc1ccc2nc(SCC(=O)Nc3nonc3C)[nH]c2c1 the results were D1 agonist 0.9, DRD3 antagonist -6.3, D1 antag -34.9*, D3 ag -7.9 and D1 potentiator -4.2.
For O=C(CCCn1c(=O)[nH]c2ccsc2c1=O)N1CCN(c2cccc(C(F)(F)F)c2)CC1 the results were D1 agonist 0.4, D1 antag -3.8, D3 ag 5.2 and D1 potentiator -0.5.
COC(=O)CCc1nc2c(C#N)c(-c3ccc(Cl)cc3)ccn2n1 was read as D1 agonist 0.3, DRD3 antagonist 5.8, D1 antag -4.9, D3 ag 4.7 and D1 potentiator -2.4.
CCN1CCc2nc3sc(C(=O)N4CCc5ccccc5C4)c(N)c3cc2C1 was read as D1 agonist 5.7, DRD3 antagonist -18.2, D1 antag 2.2 and D3 ag -6.6.
`Cc1ccc(N2C(=O)[C@@H]3CSC(c4ccc(C(F)(F)F)cc4)N3C2=O)cc1` (stereo partly drawn) gave D1 agonist 13.1, D1 antag 10.0, D3 ag 6.5 and D1 potentiator -3.5.
For Cc1cccc(N2CCN(C(=O)c3oc(=O)c4ccccc4c3-c3ccccc3)CC2C)c1 (stereo not drawn) the results were D1 agonist 3.5, D1 antag -6.1, D3 ag 1.8 and D1 potentiator -0.7.
`O=C(NCC1(N2CCCCC2)CCCCC1)c1cccc(S(=O)(=O)Nc2ccc(F)cc2)c1` gave D1 agonist 4.5, DRD3 antagonist -17.3, D1 antag -37.6*, D3 ag 0.8 and D1 potentiator -4.3.
For Cc1nc2ccccc2n1S(=O)(=O)c1ccc(Br)cc1 the results were D1 agonist 4.5, DRD3 antagonist -17.2, D1 antag -44.2*, D3 ag -13.3 and D1 potentiator -10.6.
